# Screening results deposited in PubChem BioAssay by several laboratories.
# A selection: hits, their analogues and other compounds. The true share with any hit is near 3.7%.
# Mtb betalactam – beta-lactam sensitization of Mtb H37Rv. 330,000 compounds, 0.27% hits. M. tuberculosis H37Rv growth with meropenem, percent inhibition. inhibition, % at 25 µM; call rule not given here;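 note: growth measured after seven days incubation then overnight dye step; 0% = bacteria only wells and 100% = bacteria with antibiotic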
# FBA Mtb inh – inhibits M. tuberculosis FBA enzyme | 360,000 compounds, 2.3% hits | P9WQA3 | inhibition, % at 1 µM | purified M. tuberculosis FBA, fluorescence read-out;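 note: 0% = vehicle and 100% = reference inhibitor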
# Rv3671c inh – Rv3671c (M. tuberculosis) protease inhibition. 320,000 compounds, 0.048% hits. AID 2606. inhibition, % at 5.96 µM; in the data active = inhibition above about 38%;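 note: extracellular domain of Rv3671c used as enzyme; 0% = enzyme with DMSO and 100% = no enzyme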
# UGM FP inh – Mtb UDP-galactopyranose mutase inhibition. P9WIQ1. purified UGM, fluorescence polarization probe displacement. 320,000 compounds, 0.06% hits. inhibition, % at 10 µM; in the data active = inhibition above about 10%, passing the limit was not always enough; inconclusive = no clear call, values can overlap the other calls
# Target sequence (P9WIQ1 whole entry, looked up): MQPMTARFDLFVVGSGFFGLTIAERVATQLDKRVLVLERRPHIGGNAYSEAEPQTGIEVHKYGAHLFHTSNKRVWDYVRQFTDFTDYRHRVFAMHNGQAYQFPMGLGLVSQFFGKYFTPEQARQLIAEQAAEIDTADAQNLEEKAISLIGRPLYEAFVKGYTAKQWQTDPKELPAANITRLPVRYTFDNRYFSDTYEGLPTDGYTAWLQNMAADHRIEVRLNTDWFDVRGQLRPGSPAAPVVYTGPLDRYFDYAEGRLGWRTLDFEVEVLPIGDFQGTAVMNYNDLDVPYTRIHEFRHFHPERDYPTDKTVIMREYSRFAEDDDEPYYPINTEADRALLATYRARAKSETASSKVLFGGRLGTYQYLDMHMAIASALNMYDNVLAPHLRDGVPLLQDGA
# FadD28 binding – M. tuberculosis FadD28 bisubstrate binding inhibition; inhibition, % at 12.5 µM; 360,000 compounds, 0.22% hits; FadD28 bisubstrate probe binding, fluorescence polarization; AID 588549; in the data active = inhibition above about 8.5%, passing the limit was not always enough; inconclusive = no clear call, values can overlap the other calls
# GDH-TPI counter-1 – GDH-TPI coupled enzyme inhibition counter-screen | 360,000 compounds, 1.2% hits | inhibition, % at 4.8 µM | GDH-TPI coupled enzyme counterscreen, NADH absorbance | AID 588335; in the data active = inhibition above about 30%;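 note: 0% = DMSO wells and 100% = wells lacking the enzyme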
# Mtb FBA inh conf – Mtb FBA inhibition, confirmed; shares compounds with FBA Mtb inh; purified M. tuberculosis FBA, fluorescence read-out; inhibition, % at 1 µM; 5,600 compounds, 78% hits; AID 651616;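 note: 0% = vehicle wells and 100% = reference inhibitor wells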
# GDH-TPI counter-2 – counter-screen for M. tuberculosis FBA inhibitors: GDH-TPI coupled enzyme inhibition. inhibition, % at 1 µM. GDH-TPI coupled enzyme counterscreen, fluorescence. shares compounds with FBA Mtb inh. 5,600 compounds, 81% hits; in the data active = inhibition above about 10%
# GDH-TPI dose – inhibits GDH-TPI coupling enzymes in dose response. 170 compounds, 79% hits. AID 652145. IC50, µM. GDH-TPI coupled enzyme assay, fluorescence, artifact counterscreen. shares compounds with FBA Mtb inh; call rule not given here
# The depositor's hits bear a star; ? = inconclusive; nt = no result shown; + = active, no number. Cut-off read from the data, not from the text of the source, unless noted: active = inhibition above about 27%; inactive = the rest.
SMILES,Mtb betalactam,FBA Mtb inh,Rv3671c inh,UGM FP inh,FadD28 binding,GDH-TPI counter-1,Mtb FBA inh conf,GDH-TPI counter-2,others
N#Cc1nc(-c2ccc(F)cc2)oc1NCc1ccco1,2,71*,3,-1,0,6,107*,73*,
NC(=O)C1CCN(C(=O)CCNS(=O)(=O)c2ccccc2F)CC1,-3,37*,2,0,-1,-5,11,6,GDH-TPI dose=>10
COc1ccccc1C(=O)NC(CCSC)C(=O)NCCCSc1ccccc1 (stereo unspecified),-1,0,1,2,-2,-3,nt,nt,
COc1ccccc1Oc1coc2c(CN3CCN(C)CC3)c(O)ccc2c1=O,5,80*,-2,-2,0,17,91*,73*,
COc1ccc(-c2nc3c4ccccc4ccn3c2CN2CCOCC2)cc1OC,-1,37*,-6,0,0,13,74*,51*,
COc1cccc(NC(=O)CN(C)C(=O)CCN2C(=O)C3CC=CCC3C2=O)c1 (stereo unspecified),nt,4,nt,nt,-2,1,nt,nt,
Nc1c(C(=O)Nc2ccccc2)c2nc3ccccc3nc2n1CCCN1CCOCC1,100,5,16,-1,-27,12,nt,nt,
CCOc1ccccc1Oc1c(C)oc2cc(OC(=O)c3ccco3)ccc2c1=O,4,17,5,1,-3,12,nt,nt,
O=C(CN1c2cccc3cccc(c23)S1(=O)=O)N1CCOCC1,-3,12,-6,-1,0,13,nt,nt,
Cc1ccccc1S(=O)(=O)c1cc2ccccc2nc1N,0,46*,-6,-1,-1,9,+,+,
COc1ccc(-c2ccc(SCC(=O)NC3CCCC3)nn2)cc1OC,?,3,-2,0,-2,11,nt,nt,
CCN(CC)C(=O)[C@H]1C[C@H](CC(=O)NCCCN(C)C)C(=O)N2CCc3c([nH]c4cc(-c5ccco5)ccc34)[C@]12C,nt,46*,nt,nt,-1,-3,+,+,
Cc1cc(OCC(=O)NCCc2ccc(S(N)(=O)=O)cc2)c2c(C)cc(=O)oc2c1,4,67*,-5,-1,-3,-6,120*,97*,
Cc1ccccc1-n1ncc2c1CC(C)(C)CC2NC(=O)CN1CCCC1=O (stereo unspecified),-2,2,4,-3,1,9,nt,nt,
CCn1nccc1NC(=O)c1csc([C@@H]2C[C@H](O)[C@@H](CO)O2)n1,nt,0,nt,nt,-1,6,nt,nt,
Cc1ccc(NC(=S)/C(=C(\[O-])c2ccc(Cl)s2)[n+]2cccc(CO)c2)cc1C,-4,-7,1,1,-1,2,nt,nt,
CCCNC(=O)C1(C)CCN(C(=O)c2ccc(OC(F)F)cc2)C1 (stereo unspecified),nt,2,nt,nt,-1,6,nt,nt,
COc1cccc(-c2c(-c3cc(OC)cc(OC)c3)n(C)c3ccc(-c4ccc(OC)nc4)cc23)c1,-5,1,1,3,-3,3,nt,nt,
O=[N+]([O-])c1ccc2c(c1)S(=O)c1ccccc1-2 (stereo unspecified),-4,27*,7,0,-2,26,147*,110*,
Cc1nn(-c2ccccn2)c(N)c1N=O,-2,-7,4,-1,-3,16,nt,nt,
CC(=O)N1N=C(c2ccncc2)OC12CCCCC2,-4,89*,2,0,-1,0,49*,40*,
CCOC(=O)C1CCN(C(=O)CCc2c(C)nc3ncnn3c2C)CC1,-7,-5,2,1,0,8,nt,nt,
O=C(COC(=O)c1ccc(Cl)c(S(=O)(=O)N2CCCCCC2)c1)NCc1ccccc1,nt,-1,nt,nt,-1,7,nt,nt,
CN(C(=O)C1CCCO1)c1nnc(-c2ccncc2)s1 (stereo unspecified),-1,63*,5,-1,-1,4,104*,89*,
CN1CCN(C(=O)C2Cc3c(-c4ccc5c(c4)OCO5)ccnc3O2)CC1 (stereo unspecified),nt,40*,nt,nt,0,7,18,6,GDH-TPI dose=3.1*
SMILES,Mtb betalactam,FBA Mtb inh,Rv3671c inh,UGM FP inh,FadD28 binding,GDH-TPI counter-1,Mtb FBA inh conf,GDH-TPI counter-2,others
CCOc1ccc(-c2cc(C(=O)N3CCN(C)CC3)c3ccccc3n2)cc1,-3,92*,0,-1,0,19,-8,-6,
COc1cc2cc(C(c3nnnn3C3CCCC3)N3CCCCC3)c(=O)[nH]c2cc1OC (stereo unspecified),8,0,3,0,-4,4,nt,nt,
CC(C)=CC(=O)O[C@@H]1Cc2cc3ccc(=O)oc3cc2OC1(C)C,3,34*,-5,0,1,19,+,+,
Nc1cc(Cl)ccc1C(=O)OCC(=O)NC1CCCCCCC1,-6,27*,-5,2,0,7,73*,56*,
CCN(c1ccccc1)S(=O)(=O)c1ccc(Cl)c(NC(=O)CN(C)Cc2cccc(F)c2)c1,nt,-1,nt,nt,-3,1,nt,nt,
Cc1cccc(C2NC(=O)c3ccccc3N2)c1 (stereo unspecified),nt,26,nt,nt,-4,6,nt,nt,
CC(C)(C)Cc1c(-c2ccc(Cl)cc2)nc2c(Cl)cc(C(F)(F)F)cn12,nt,-1,nt,nt,-4,nt,nt,nt,
COCCN(CCOC)Cc1cc(=O)oc2cc(C)c(Cl)cc12,nt,5,nt,nt,0,nt,nt,nt,
CC1(C)Oc2ccc3ccc(=O)oc3c2C[C@H]1O[C@@H]1O[C@H](CO)[C@@H](O)[C@H](O)[C@H]1O,-3,55*,6,4,-1,11,22,12*,
COc1ccccc1CCC(=O)Nc1ccc2c(c1)c(=O)n(C)n2Cc1ccc(F)cc1,nt,105*,nt,nt,-1,10,94*,77*,
CCOC(=O)c1cc(-c2ccc(OC(F)F)cc2)nc2nc(SC)[nH]c(=O)c12,0,72*,3,4,-7,29,101*,88*,
COc1ccccc1NC(=O)NNC(=O)c1ccc2ccccc2c1O,16,32*,nt,3,-1,6,143*,113*,
CN(C)c1nc(-c2ccc([N+](=O)[O-])cc2)cs1,-4,34*,-4,-1,-1,12,194*,142*,
COCCCNC(=S)NCCCNc1nc2cc(C)cc(C)c2cc1C#N,48,47*,-3,0,-4,0,6,-7,
